Source: PubChem
The sample as a whole holds a higher share of hits than the screen did.
Mac1 fbg inh: CD11b/CD18-fibrinogen binding inhibition. P05107+P11215. actives 0.54% (n = 93,000). inhibition, % at 10 µM. AID 1497. K562 CD11b/CD18 adhesion to fibrinogen, ATPlite luminescence; Mn2+ added to activate the integrin;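 active = primary inhibition of 50% or more at 10 µM, then 40% or more on retest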
D1 allo mod: allosterically modulates the human D1 dopamine receptor; P21728; HEK293 D1, CRE-luciferase, dopamine EC30 potentiation; actives deviate in either direction; B-score at 10 µM; actives 5.9% (n = 58,000); AID 641;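 active = luminescence count or its row- and column-corrected plate score outside the 99.7% band of the plate's sample wells, on either side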
Target sequence (P21728 whole entry, looked up): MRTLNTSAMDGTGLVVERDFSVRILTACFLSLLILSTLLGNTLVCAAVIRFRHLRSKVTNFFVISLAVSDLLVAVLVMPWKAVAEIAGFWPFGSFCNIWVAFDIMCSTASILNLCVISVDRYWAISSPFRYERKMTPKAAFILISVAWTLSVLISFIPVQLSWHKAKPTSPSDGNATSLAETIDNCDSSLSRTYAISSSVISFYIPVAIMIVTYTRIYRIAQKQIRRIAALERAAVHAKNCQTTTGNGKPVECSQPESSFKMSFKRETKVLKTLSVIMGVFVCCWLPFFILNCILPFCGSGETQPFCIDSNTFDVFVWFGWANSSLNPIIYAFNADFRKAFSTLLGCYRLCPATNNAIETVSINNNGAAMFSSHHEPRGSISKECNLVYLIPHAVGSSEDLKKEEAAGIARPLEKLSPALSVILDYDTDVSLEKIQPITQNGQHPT
hDAT+cocaine: modulates human dopamine transporter uptake under cocaine. LLC-PK1 hDAT cells, [14C]-dopamine uptake with cocaine IC80; actives deviate in either direction. Q01959. AID 449768. B-score at 10 µM. actives 1.3% (n = 110,000);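 active = Z score or B-score, a plate-position-corrected score, falls beyond the plate's 99.7% confidence bounds, in either direction; inactive = both scores lie inside the 99.7% bounds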;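 note: scored against the spread of the other compound wells on the same plate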
PTK2B oligo ant: Pyk2 (human) oligomerization antagonism | z-score (the deposit names both 25 µM and 10 µM) | Q293 cells, Pyk2 FERM NanoBiT luminescence; hits give low values | actives 0.83% (n = 99,000) | Q14289;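 active = Z-score of -3 or lower, scaled per plate to the spread of control and sample wells; inactive = z-score above -3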;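 note: negative z-score means lost luminescence so less FERM oligomerization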
FAK blocker: FAK (human) kinase inhibition. biochemical FAK kinase activity assay. Q05397. actives 0.84% (n = 97,000). inhibition, %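 (tested at 7 µM)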; in the data active = inhibition above about 19%;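 note: 0% = DMSO and 100% = reference compound high control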
CD11b adhes enh: increases human CD11b/CD18 adhesion to fibrinogen. activation, % at 10 µM. K562 CD11b/CD18 adhesion to fibrinogen, ATPlite luminescence. AID 1499. P05107+P11215. actives 0.07% (n = 93,000);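 active = 10 µM primary screen giving 50% or more activity, confirmed by 40% or more on retest at that dose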
D1 PAM confirm: D1 receptor (human) allosteric modulation, confirmed | shares compounds with D1 allo mod | luminescence at 10 µM | HEK293 D1 CRE-luciferase, dopamine EC30 potentiation; hits give high values | actives 88% (n = 2,200);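 active = luminescence in either of two replicates above the same-plate mean plus 3 SD of the low-dose dopamine control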
D1 no dopamine: D1 (human) signaling in absence of dopamine. luminescence at 10 µM. HEK293 D1 CRE-luciferase, luminescence, no dopamine; hits give high values. shares compounds with D1 allo mod. actives 0.8% (n = 1,900); in the data active = luminescence above about 3900
Isoprot counter: alters isoproterenol CRE-luciferase response in HEK293 cells | shares compounds with D1 allo mod | actives 63% (n = 2,200) | HEK293 D1 CRE-luciferase, isoproterenol EC30 counter-screen | calls only at 10 µM;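 active = luminescence in either replicate above plate mean of wells with a partly effective reference agonist dose plus 3 SD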;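 note: isoproterenol raises cAMP through native beta-adrenoceptor Gs so signal bypasses D1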
An asterisk follows results filed as active; i = inactive; nt = no result given; + = active, no number.

SMILES | Mac1 fbg inh | D1 allo mod | hDAT+cocaine | PTK2B oligo ant | FAK blocker | CD11b adhes enh | D1 PAM confirm | D1 no dopamine | Isoprot counter
CCc1ccc(NC(=O)C(=O)NCCN2CCN(C(=O)c3ccco3)CC2)cc1 | nt | nt | -0.24 | 1.3 | -1 | nt | nt | nt | nt
CCc1nnc(NC(=O)CSc2nc3cccnc3n2C2CCCCC2)s1 | 13 | 6.2* | 0.87 | -1.9 | -2 | 4 | 8624* | 1648 | +
Oc1ccc(-c2nc3cnccn3c2Nc2ccc3c(c2)OCCO3)cc1 | -1 | 2.8* | nt | nt | 0 | -4 | 9088* | 1484 | +
O=C(NC1CCCCCC1)C1CC(=O)N(Cc2ccccc2)C1 (configuration not stated) | -1 | 0.013 | -1.2 | -1.3 | -4 | -5 | nt | nt | nt
CC1CN=C(N(C(=O)Nc2ccccc2)c2ccc(F)cc2)S1 (configuration not stated) | 8 | nt | -0.2 | nt | -1 | 4 | nt | nt | nt
CCOC(=O)c1sc2nc(N3CCCC3)c3c(c2c1N)CC(C)(C)OC3 | -5 | 13* | 0.3 | -0.49 | 0 | -7 | 21232* | 1888 | +
Cc1ccc(-n2ncc3c(=O)[nH]c(SC(C)C)nc32)cc1 | -4 | 17* | 0.065 | nt | 4 | 37 | 12920* | 1492 | +
NC(=O)c1ccc(Br)c(S(=O)(=O)N2CCCCC2)c1 | 49 | 1.3 | 2 | -0.17 | 1 | 0 | nt | nt | nt
CCOC(=O)C1=CN(C)C=C(C(=O)OCC)C1c1ccsc1 | -10 | 5.8* | -0.57 | -0.83 | 5 | 3 | 4896 | 1708 | i
CCCN(CC1CC1)C(=O)CSc1nnc(-c2cc(-c3cccs3)nc3ccccc23)o1 | 1 | nt | -0.011 | -0.96 | 2 | -4 | nt | nt | nt
COc1ccc(Cc2nnc(SCC(=O)Nc3nc(C)cs3)o2)cc1 | -11 | 0.82 | -0.66 | -0.03 | -1 | 0 | nt | nt | nt
COc1ccc(OC)c(N(CC(=O)Nc2ccc3c(c2)OCO3)S(=O)(=O)c2ccccc2)c1 | -5 | -2 | -0.1 | -2.3 | -1 | 0 | nt | nt | nt
CC(C)Sc1nc2c(cnn2-c2ccccc2)c(=O)[nH]1 | 1 | 15* | -1.7 | nt | nt | 0 | 15608* | 1888 | +
Oc1ccc(N2CCN(c3ncnc4sc5c(c34)CCC5)CC2)cc1 | -6 | -1.9 | -1.5 | -0.21 | 5 | -2 | nt | nt | nt
CCCCCCn1c(SCCCC)nc2c1c(=O)[nH]c(=O)n2C | -2 | 11* | -0.57 | -1.1 | 4 | 2 | 26000* | 1732 | +
CCN=C(Nc1ccc2c(c1)OCO2)SC1CC(=O)N(c2ccccc2F)C1=O (configuration not stated) | -5 | 6.4* | -0.16 | -0.44 | -3 | -2 | 12104* | 2380 | +
CN(C)S(=O)(=O)c1ccc(NC(=O)N2CCN(c3ccccc3)CC2)cc1 | 8 | nt | nt | -1.2 | 2 | 1 | nt | nt | nt
CCN(CC)c1nc(SCC(=O)O)nc(N(CC)CC)n1 | -54 | 1 | 1.2 | -0.73 | -5 | 1 | nt | nt | nt
CSc1oc(-c2ccco2)nc1S(=O)(=O)c1ccc(F)cc1 | nt | 3.4* | -0.82 | nt | nt | nt | 11924* | 1676 | i
CC(C)Sc1oc(-c2ccco2)nc1S(=O)(=O)c1ccccc1 | nt | 6.5* | 0.056 | -0.22 | 1 | nt | 19332* | 1752 | +
Cc1cccc(NC(=O)C2SC(=Nc3c(C)cccc3C)C(C(=O)N3CCOCC3)=C2N)c1 (configuration not stated) | -15 | nt | nt | nt | nt | 9 | nt | nt | nt
S=c1[nH]ncn1/N=C/c1ccccn1 | 13 | nt | 0.11 | -0.18 | -1 | -5 | nt | nt | nt
Cc1ccc(Cn2c(=O)n(Cc3ccco3)c(=O)c3ccccc32)cc1 | nt | 12* | 0.61 | -0.77 | nt | nt | 15080* | 1628 | +
O=C(Nc1ccccc1-c1ccccc1)c1cnccn1 | -2 | 5.2* | -0.7 | 0.35 | 4 | -1 | 9324* | 1564 | +
CC1Cc2ccccc2N1C(=O)c1ccc2snnc2c1 (configuration not stated) | -11 | 15* | 0.45 | -0.63 | 3 | 0 | 13280* | 1492 | +
SMILES | Mac1 fbg inh | D1 allo mod | hDAT+cocaine | PTK2B oligo ant | FAK blocker | CD11b adhes enh | D1 PAM confirm | D1 no dopamine | Isoprot counter
CCCCCC/C(=N/O)c1ccccn1 | 4 | 2 | 0.0075 | -1.1 | 2 | -8 | nt | nt | nt
Cc1cccc(NC(=O)Nc2cccc(F)c2)n1 | -12 | 2.5 | 2 | -0.15 | 7 | 1 | nt | nt | nt
COc1ccc(-c2ccc(=O)n(CC(=O)NCc3ccco3)n2)cc1 | -7 | 2.3 | -0.24 | -0.05 | 8 | -8 | nt | nt | nt
Cn1cccc1C1NC(=O)c2c(sc3c2CCC(C(C)(C)C)C3)N1 (configuration not stated) | nt | 3* | -0.08 | 0.03 | -1 | nt | 7568* | 1776 | i
CCOC(=O)C1=C(C)N2C(=C(C#N)[C@@H]1c1ccc(C(=O)OC)cc1)SC[C@@]2(O)C(C)(C)C | 12 | nt | -0.83 | -1.3 | 1 | 1 | nt | nt | nt
O=C(NC1CC1)c1cc2c(s1)-c1ccccc1OC2 | 46 | -5.8* | -0.4 | nt | -4 | 1 | nt | nt | nt
CCCN1C2=NS(=O)(=O)CCN2c2ccccc21 | 10 | 8.4* | -0.27 | 0.22 | 0 | 2 | 20272* | 2056 | +
Cc1ccc(CNC(=O)CCCn2c(=O)c3ccccc3n(CC(=O)NCc3ccco3)c2=O)cc1 | nt | 0.61 | 1 | -0.35 | 0 | nt | nt | nt | nt
CCCC1(c2ccccc2)NC(=O)N(CC(=O)c2[nH]c(C)c(C(=O)OCC)c2C)C1=O (configuration not stated) | 5 | 7* | 1.9 | -1.8 | 1 | 0 | 8616* | 1668 | +
Nc1ncnc2c1ncn2CCOc1ccccc1 | 4 | 4.9* | -0.44 | 1.3 | 3 | -4 | 6344* | 1408 | i
CCC(C)Sc1nc2c(c(=O)[nH]c(=O)n2C)n1CCc1ccccc1 (configuration not stated) | nt | 21* | -0.41 | -0.61 | 4 | nt | 20608* | 1572 | +
Cn1c(=O)[nH]c(=O)c2c1nc(N1CCCCCC1)n2CCCSc1nc2ccccc2o1 | -12 | 7.3* | 1.4 | -0.56 | 0 | 5 | 7696* | 1592 | +
c1ccc(CCCNc2ncnc3nc[nH]c23)cc1 | 8 | -0.7 | 0.66 | nt | nt | -4 | nt | nt | nt
